This passage reports outcome and AC50 results from PubChem BioAssay (EPA / NIEHS).

SMILES strings stand for the structures. Where “and” joins values, the source holds several entries; their conditions need not be identical. Equal values may be shown once. Where a structure was tested more than once in an assay, its records may differ in their call. Calls of active or inactive are those of the source. Rule for the calls: active = hit-call score of the fitted dose curve at least 0.9, where 1 is the maximum; inactive = score below 0.9.

Read-out in assay [1]: Human Leukocyte Antigen - DR isotype (HLADR), HLA-DRA (gene 3122)
Put plainly: BSK_BE3C_HLADR: BioMAP Diversity Plus: BE3C Assay for Human Leukocyte Antigen - DR isotype (HLADR) Biomarker Activity (AID 2283032). The conditions noted are these: primary human bronchial epithelial cells; actives raise or lower the signal. In outline:
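Signal came from an ELISA for HLA-DR in human bronchial epithelial primary cells harvested 24 h after treatment; gain- and loss-of-signal fitting used DMSO controls as reference.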

Read-out in assay [2]: Interferon-gamma inducible Protein 10 (IP10), CXCL10 (gene 3627)
As to the kind of experiment: BSK_BE3C_IP10: BioMAP Diversity Plus: BE3C Assay for Interferon-gamma inducible Protein 10 (IP10) Biomarker Activity (AID 2283034). To be noted: primary human bronchial epithelial cells; actives raise or lower the signal. In outline:
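Using primary human bronchial epithelial cultures, the assay captures IP-10 by ELISA one day (24 h) after exposure. Parallel SRB staining of total protein flags overt cytotoxicity. Fits run bidirectionally relative to DMSO.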

Read-out in assay [3]: Monokine induced gamma interferon (MIG), CXCL9 (gene 4283)
Put plainly: BSK_BE3C_MIG: BioMAP Diversity Plus: BE3C Assay for Monokine induced gamma interferon (MIG) Biomarker Activity (AID 2283035).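 For outcome: MIG protein measured by ELISA in BE3C cultures after 24 h of dosing.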 To be noted: primary human bronchial epithelial cells; actives raise or lower the signal. In outline: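 MIG level was determined by ELISA after 24 h chemical treatment of primary human bronchial epithelial cells. Values were fitted bidirectionally with DMSO as the negative control and activity baseline.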

Read-out in assay [4]: Transforming growth factor beta 1 (TGFb1), TGFB1 (gene 7040)
Put plainly: BSK_BE3C_TGFb1: BioMAP Diversity Plus: BE3C Assay for Transforming growth factor beta 1 (TGFb1) Biomarker Activity (AID 2283036;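 for outcome: TGF-b1 protein level measured by ELISA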). The conditions noted are these: primary human bronchial epithelial cells; actives raise or lower the signal. The method in brief: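 In this human primary bronchial epithelial system, an ELISA quantified TGF-b1 one day after dosing. Endpoint changes in either direction were fitted relative to DMSO.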

Read-out in assay [5]: Plasminogen activator inhibitor-1 (PAI1), SERPINE1 (gene 5054)
As to the kind of experiment: BSK_BE3C_PAI1: BioMAP Diversity Plus: BE3C Assay for Plasminogen activator inhibitor-1 (PAI1) Biomarker Activity (AID 2283037). To be noted: primary human bronchial epithelial cells; actives raise or lower the signal. The method in brief: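 PAI-1 biomarker levels in treated human bronchial epithelial cells are determined by ELISA at 24 h. Both increases and decreases relative to DMSO are fitted.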

Read-out in assay [6]: urokinase plasminogen activator (uPA), PLAU (gene 5328)
As to the kind of experiment: BSK_BE3C_uPA: BioMAP Diversity Plus: BE3C Assay for urokinase plasminogen activator (uPA) Biomarker Activity (AID 2283038).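 For outcome: uPA protein level quantified by ELISA in cell cultures; uPA read one day after compound addition.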 The conditions noted are these: primary human bronchial epithelial cells; actives raise or lower the signal. The method in brief:
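Measured by ELISA: uPA from human primary bronchial epithelial cells 24 h after chemical treatment. Values derive from bidirectional curve fitting with DMSO serving as negative control. Total protein by SRB staining in parallel wells flagged overt cytotoxicity.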

Read-out in assay [7]: Urokinase-type plasminogen activator receptor (uPAR), PLAUR (gene 5329)
As to the kind of experiment: BSK_BE3C_uPAR: BioMAP Diversity Plus: BE3C Assay for Urokinase-type plasminogen activator receptor (uPAR) Biomarker Activity (AID 2283039).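 For outcome: uPAR protein level measured by ELISA on the cells; cells exposed to compound for one day before measurement.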 To be noted: primary human bronchial epithelial cells; actives raise or lower the signal. The method in brief:
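A uPAR ELISA serves as the readout, taken 24 h after treating primary human bronchial epithelial cells. Responses in either direction are fitted against DMSO, which defines baseline activity.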

Read-out in assay [8]: Interleukin-6 (IL6), IL6 (gene 3569)
Put plainly: BSK_CASM3C_IL6: BioMAP Diversity Plus: CASM3C Assay for Interleukin-6 (IL6) Biomarker Activity for (AID 2283040). To be noted: primary human coronary artery smooth muscle cells; actives raise or lower the signal.

Read-out in assay [9]: Tissue plasminogen activator (tPA), PLAT (gene 5327)
As to the kind of experiment: BSK_BE3C_tPA: BioMAP Diversity Plus: BE3C Assay for Tissue plasminogen activator (tPA) Biomarker Activity (AID 2283041).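 For outcome: tPA level quantified by ELISA one day after compound addition.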 The conditions noted are these: primary human bronchial epithelial cells; actives raise or lower the signal. In outline: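 Bidirectional curve fitting relative to DMSO defined activity, with tPA detected by ELISA in chemically treated human bronchial epithelial primary cells at 24 hours.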

Read-out in assay [10]: Interleukin-8 (IL8), CXCL8 (gene 3576)
Put plainly: BSK_CASM3C_IL8: BioMAP Diversity Plus: CASM3C Assay for Interleukin-8 (IL8) Biomarker Activity (AID 2283042).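 Note: IL-8 protein level quantified by ELISA.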 The conditions noted are these: primary human coronary artery smooth muscle cells; actives raise or lower the signal.

Read-out in assay [11]: Human Leukocyte Antigen - DR isotype (HLADR), HLA-DRA (gene 3122)
As to the kind of experiment: BSK_CASM3C_HLADR: BioMAP Diversity Plus: CASM3C Assay for Human Leukocyte Antigen - DR isotype (HLADR) Biomarker Activity (AID 2283043).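 Note: cell-surface HLA-DR protein level quantified by ELISA.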 The conditions noted are these: primary human coronary artery smooth muscle cells; actives raise or lower the signal.

Read-out in assay [12]: Macrophage colony-stimulating factor (MCSF), CSF1 (gene 1435)
Put plainly: BSK_CASM3C_MCSF: BioMAP Diversity Plus: CASM3C Assay for Macrophage colony-stimulating factor (MCSF) Biomarker Activity (AID 2283044).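 Note: M-CSF protein amount quantified by ELISA after 24 h exposure.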 To be noted: primary human coronary artery smooth muscle cells; actives raise or lower the signal.

Read-out in assay [13]: Low-density lipoprotein receptor (LDLR), LDLR (gene 3949)
Put plainly: BSK_CASM3C_LDLR: BioMAP Diversity Plus: CASM3C Assay for Low-density lipoprotein receptor (LDLR) Biomarker Activity (AID 2283045).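 Note: LDLR protein level on the cell surface quantified by ELISA.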 To be noted: primary human coronary artery smooth muscle cells; actives raise or lower the signal.

Read-out in assay [14]: Monocyte Chemoattractant Protein-1 (MCP1), CCL2 (gene 6347)
As to the kind of experiment: BSK_CASM3C_MCP1: BioMAP Diversity Plus: CASM3C Assay for Monocyte Chemoattractant Protein-1 (MCP1) Biomarker Activity (AID 2283046).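 Note: MCP-1 level quantified by ELISA 24 h after dosing.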 The conditions noted are these: primary human coronary artery smooth muscle cells; actives raise or lower the signal.

Assay [15] in a line: BSK_CASM3C_Proliferation: Cell Proliferation Assessment in the BioMAP Diversity Plus: CASM3C Assay (AID 2283047).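 Note: sulforhodamine B total protein stain as relative cell number at 560 nm; sub-confluent cells exposed 48 h before staining; fitted both ways against DMSO so gain or loss of cell number.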 The conditions noted are these: primary human coronary artery smooth muscle cells.
Read-out in assay [16]: Monokine induced gamma interferon (MIG), CXCL9 (gene 4283)
Put plainly: BSK_CASM3C_MIG: BioMAP Diversity Plus: CASM3C Assay for Monokine induced gamma interferon (MIG) Biomarker Activity (AID 2283048).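 Note: MIG protein level measured by ELISA.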 The conditions noted are these: primary human coronary artery smooth muscle cells; actives raise or lower the signal.

Read-out in assay [17]: serum amyloid A (SAA), SAA1 (gene 6288)
Put plainly: BSK_CASM3C_SAA: BioMAP Diversity Plus: CASM3C Assay for serum amyloid A (SAA) Biomarker Activity (AID 2283049).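 Note: SAA protein level quantified by ELISA.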 The conditions noted are these: primary human coronary artery smooth muscle cells; actives raise or lower the signal.

The nature of assay [18]: BSK_CASM3C_SRB: Viability Assessment in the BioMAP Diversity Plus: CASM3C Assay (AID 2283050).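 Note: cells exposed to compound for 24 h.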 The conditions noted are these: primary human coronary artery smooth muscle cells.
Read-out in assay [19]: Thrombomodulin, THBD (gene 7056)
As to the kind of experiment: BSK_CASM3C_Thrombomodulin: BioMAP Diversity Plus: CASM3C Assay for Thrombomodulin Biomarker Activity (AID 2283051).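 Note: thrombomodulin protein level measured by ELISA 24 h after dosing.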 The conditions noted are these: primary human coronary artery smooth muscle cells; actives raise or lower the signal.

Read-out in assay [20]: Vascular cell adhesion molecule 1 (VCAM1), VCAM1 (gene 7412)
As to the kind of experiment: BSK_4H_VCAM1: BioMAP Diversity Plus: 4H Assay for Vascular cell adhesion molecule 1 (VCAM1) Biomarker Activity (AID 2283033).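 For outcome: cell-surface VCAM-1 protein measured by ELISA.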 The conditions noted are these: primary human endothelial cells (HUVEC); actives raise or lower the signal. The method in brief: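 Endpoint derived from bidirectional fitting against DMSO controls of VCAM-1 ELISA signal in umbilical vein endothelial cells sampled at 24 h following treatment.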

Consider `COC(=O)Nc1nc2ccccc2[nH]1`, for which the result in assay [1], in [2], in assay [3], in [4], in [5] and in assay [6] was inactive. In addition, the outcome in assay [7], in assay [8], in [9], in assay [10], in assay [12] and in assay [13] was inactive. The result in assay [14], in assay [16], in [17], in [18] and in assay [19] was inactive. In addition, the AC50 in assay [11] is 5.43 µM (active); in [15], 8.49 µM (active).

On to `CCCCC(CC)COC(=O)c1ccc(C(=O)OCC(CC)CCCC)c(C(=O)OCC(CC)CCCC)c1` (centres undefined), for which the result in assay [1], in [20], in [2], in [3], in assay [4] and in [6] was inactive. The outcome in assay [7], in [8], in assay [9], in assay [10], in [11] and in assay [12] was inactive. The result in assay [13], in [14], in assay [15], in assay [16], in assay [17] and in [18] was inactive. In [19], the outcome was inactive.

Take `CCNS(=O)(=O)C(F)(F)C(F)(F)C(F)(F)C(F)(F)C(F)(F)C(F)(F)C(F)(F)C(F)(F)F`: the AC50 is 5.32 µM (active) and 36.7 µM (active) and 30 µM (active) in [1]; 13.9 µM (active) and 21.1 µM (active) and 14 µM (active) in assay [2]; 44.4 µM (active) and 29.5 µM (active) in assay [3]; 12 µM (active) in [4]; 19.3 µM (active) and 4.88 µM (active) and 4.37 µM (active) in assay [5]; 41.5 µM (active) in assay [6]. Moreover, the AC50 in assay [7] was 21.2 µM (active) and 30 µM (active); in assay [9], 13 µM (active); in [10] it was 17 µM (active); in assay [11] it was 8.6 µM (active); in assay [19], 24.6 µM (active). Moreover, the result in [3], in [6], in assay [7], in assay [8], in assay [9] and in assay [10] was inactive. Moreover, the result in assay [11], in assay [12], in [13], in [14], in assay [15] and in [16] was inactive. The result in assay [17], in assay [18] and in assay [19] was inactive.

For the compound `N#CC(Br)Br`, the result in assay [1], in [20], in assay [2], in [3], in assay [4] and in assay [6] was inactive. Besides, the result in [7], in assay [8], in assay [9], in [10], in assay [11] and in [12] was inactive. Further, the result in assay [13], in assay [14], in assay [15], in assay [16], in assay [17] and in assay [18] was inactive. The outcome in assay [19] was inactive.

As to `O=C(O)C1C2CCC(O2)C1C(=O)O` (centres undefined), the outcome in assay [1], in assay [2], in assay [3], in [6], in assay [7] and in [8] was inactive. Also, the outcome in assay [10], in assay [13], in assay [16], in assay [17], in [18] and in [19] was inactive. Further, the AC50 in assay [20] is 12.1 µM (active); in assay [4], 18.6 µM (active); in assay [9] it was 18.6 µM (active); in assay [11], 4.92 µM (active); in assay [14], 21.8 µM (active).

As for `c1ccc(NNc2ccccc2)cc1`, the result in [1], in assay [2], in assay [3], in assay [4], in assay [5] and in assay [6] was inactive. Further, the outcome in assay [7], in assay [8], in [9], in assay [10], in assay [11] and in assay [12] was inactive. Further, the outcome in assay [13], in assay [14], in assay [15], in assay [16], in [17] and in assay [18] was inactive. The AC50 in assay [19] is 15.9 µM (active).
